Rows were chosen to be rich in hits. Some 2.4% of all compounds tested hit in one or more screens of this group.
D2 ag-1 = agonists of human D2 dopamine receptor (beta-arrestin); DiscoveRx PathHunter D2 beta-arrestin, luminescence, 90 min; 100% = 57 uM dopamine signal; actives 0.084% (n = 360,000); P14416; activation, % (concentration not given with the values); in the data active = activation above about 40%; inconclusive = between about 15% and that limit
Target sequence (P14416 whole entry, looked up): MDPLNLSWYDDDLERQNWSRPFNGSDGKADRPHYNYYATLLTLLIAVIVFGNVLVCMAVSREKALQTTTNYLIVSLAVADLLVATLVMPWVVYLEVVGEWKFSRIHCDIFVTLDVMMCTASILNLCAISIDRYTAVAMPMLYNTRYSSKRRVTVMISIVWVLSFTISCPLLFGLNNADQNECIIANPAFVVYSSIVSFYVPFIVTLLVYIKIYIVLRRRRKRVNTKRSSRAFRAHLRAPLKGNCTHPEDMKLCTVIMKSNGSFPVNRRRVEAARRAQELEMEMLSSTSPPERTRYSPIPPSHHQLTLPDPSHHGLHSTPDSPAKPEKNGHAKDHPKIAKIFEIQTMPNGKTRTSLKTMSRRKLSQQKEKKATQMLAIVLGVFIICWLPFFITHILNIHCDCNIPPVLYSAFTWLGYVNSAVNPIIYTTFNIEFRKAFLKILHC
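Agonist mode: compounds alone added to overnight-plated D2 PathHunter cells for 90 min at 37 C, with 57 uM final dopamine (EC100) defining full response. Beta-arrestin recruitment detected by chemiluminescent reagent, read after 1 h at ambient temperature.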
D2 antagonist = antagonists of human D2 dopamine receptor; actives 2% (n = 340,000); inhibition, % at 10 µM; HEK293 TREx D2 cells, calcium flux, dopamine EC80; P14416; in the data active = inhibition above about 30%; inactive = below that, where a call was filed; also: 0% is about no effect
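Tetracycline-induced HEK293 T-REx cells expressing D2 force-coupled to calcium signalling were dye-loaded, exposed to compound for 180 s, then challenged with an EC80 of dopamine; calcium flux was followed kinetically for a further 180 s.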
D2 ag-2 = activates the human D2 dopamine receptor. HEK293 T-REx D2 cells, calcium flux agonist mode. actives 0.53% (n = 340,000). AID 485358. activation, % at 2 µM;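 active = activation over 3 SD above normal in the single-dose calcium agonist read, cut at about 30% in these data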; also: 0% is about no effect
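Calcium-flux readout, 1 cycle/sec over 180 s following compound pin transfer, in inducible HEK293 Trex D2 cells (force-coupled); dopamine controls included. Positive calcium responses during this window marked compounds as potential agonists.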
D2 PAM-1 = positive allosteric modulators of human D2 dopamine receptor; P14416; DiscoveRx D2 beta-arrestin cells, luminescence, 90 min; 100% = 57 uM dopamine signal; potentiation, % (no concentration beside the values); actives 0.23% (n = 360,000); AID 624464; in the data active = potentiation above about 50%; inconclusive = mostly about 30% to 49%
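PathHunter beta-arrestin assay in DiscoveRx D2 cells. Compounds were added with an EC20 of dopamine (50 nM final) for 90 min at 37 deg C. Luminescence was read 1 h after detection reagent, with 57 uM dopamine as the EC100 control.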
D2 PAM-2 = D2 dopamine receptor (human) potentiation. potentiation, % at 10 µM. HEK293 T-REx D2, calcium flux, EC20 dopamine potentiation. P14416. actives 0.34% (n = 340,000);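 active = potentiation over 3 SD above the plate norm, cut at about 30% in these data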; also: 0% is about no effect
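Using a no-wash calcium dye in inducible, force-coupled HEK293 Trex cells expressing D2, we tracked fluorescence each second for 180 s after compound, then for 180 s after EC20 dopamine to detect augmented signalling.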
Numbers without * were called inactive.

What do the screens show for `Cc1ccc2cccc(NC(=S)NC(=O)c3ccccc3)c2n1`?
D2 ag-1: -3; D2 antagonist: 4; D2 ag-2: 0; D2 PAM-1: -13; D2 PAM-2: 33*

Results for CC(=O)Nc1cc2c(cc1C(=O)c1ccc(C)cc1)OCCO2 ?
D2 ag-1: -3; D2 antagonist: 34*; D2 ag-2: 1; D2 PAM-1: -2; D2 PAM-2: -6

What do the screens show for `Cc1nc(-c2ccc(Cl)cc2)sc1CCNC(=O)C(=O)Nc1ccc(F)cc1F`?
D2 ag-2: 0; D2 PAM-2: 6

How did CCCCN(C)CC(O)Cn1cc(/C=C/C(=O)c2ccc(OC)c(OC)c2)c2ccccc21 (stereo unspecified) do in these assays?
D2 ag-2: 20; D2 PAM-2: -5

What do the screens show for `Cc1ccc2c(c1)c1c3n2CCN(C(=O)c2cccc(C(F)(F)F)c2)C3CCC1` (stereo unspecified)?
D2 ag-2: 1; D2 PAM-2: -3

What do the screens show for `c1ccc(Cn2nnnc2C(c2cccs2)N2CCSCC2)cc1` (stereo unspecified)?
D2 ag-1: -2; D2 antagonist: 33*; D2 ag-2: 0; D2 PAM-1: -11; D2 PAM-2: -13

Results for CCOc1ccc(-c2cc(C(=O)Oc3ccc(C#N)cc3)no2)cc1 ?
D2 ag-2: 1; D2 PAM-2: 7

How did CCOc1ccc(NC(=O)CC2C(=O)N(c3ccc(F)cc3)C(=O)N2Cc2ccc(OC)c(OC)c2)cc1 (stereo unspecified) do in these assays?
D2 ag-2: 0; D2 PAM-2: 16

How did COc1cc(OC)cc(C(=O)NC2CC(C)(C)NC(C)(C)C2)c1 do in these assays?
D2 ag-1: -1; D2 antagonist: 82*; D2 ag-2: -2; D2 PAM-1: -14; D2 PAM-2: 18

What do the screens show for `O=C1CC(=O)Nc2cc(S(=O)(=O)Nc3ccc(Cl)c(C(F)(F)F)c3)ccc2N1`?
D2 ag-1: 5; D2 antagonist: 10; D2 ag-2: 0; D2 PAM-1: 6; D2 PAM-2: 3

Results for COc1ccccc1N1CCN(C(=O)Cn2c(=O)nc(-c3ccccc3)c3ccccc32)CC1 ?
D2 ag-2: 2; D2 PAM-2: 6

What do the screens show for `CCCN(CCC)c1nn2c(=O)c(C(=O)NCc3cc(Br)ccc3OC)cnc2s1`?
D2 PAM-2: -6

Results for CC1=CC(C)(C)N(C(=O)CN2C(=O)CCC2=O)c2ccc(C)cc21 ?
D2 ag-1: -2; D2 antagonist: 30*; D2 ag-2: -1; D2 PAM-1: -2; D2 PAM-2: 11

How did OCCN1CCN(CCCN2c3ccccc3Sc3ccc(C(F)(F)F)cc32)CC1 do in these assays?
D2 antagonist: 60*

How did COc1ccc(F)cc1C(=O)C1CCCN(Cc2cn(C)c3ccccc23)C1 (stereo unspecified) do in these assays?
D2 ag-1: -2; D2 antagonist: 78*; D2 ag-2: 0; D2 PAM-1: -16; D2 PAM-2: -14

What do the screens show for `COc1ccc(CN(C)c2ccc(-c3nc(C)no3)cc2[N+](=O)[O-])cc1`?
D2 ag-2: -1; D2 PAM-2: 0

Results for CC(C)(C)C1CCc2onc(C(=O)Nc3sc4c(c3C(N)=O)CCCC4)c2C1 (stereo unspecified) ?
D2 ag-2: 1; D2 PAM-2: -1

Results for O=[N+]([O-])c1cc([N+](=O)[O-])c(Oc2cccnc2Br)cc1NN1CCCCC1 ?
D2 ag-1: 1; D2 antagonist: 35*; D2 ag-2: 0; D2 PAM-1: 4; D2 PAM-2: -4

What do the screens show for `Cc1c(C(=O)O)sc2nc(/C=C/c3cccc(F)c3)[nH]c(=O)c12`?
D2 ag-1: -2; D2 antagonist: 4; D2 ag-2: 1; D2 PAM-1: 5; D2 PAM-2: 5

How did Cc1ccc(C)c(NC(=O)CSc2nncn3c2cc2sccc23)c1 do in these assays?
D2 ag-2: 0; D2 PAM-2: -4

Results for COC(=O)c1ccc(NC(C)C(=O)OC)c([N+](=O)[O-])c1 (stereo unspecified) ?
D2 ag-1: 1; D2 antagonist: 43*; D2 ag-2: -1; D2 PAM-1: 3; D2 PAM-2: -10

Results for CN(CC(=O)Nc1ccc(OC(F)(F)F)cc1)C(=O)/C=C/c1cc2c(cc1[N+](=O)[O-])OCO2 ?
D2 ag-1: -3; D2 antagonist: 80*; D2 ag-2: 0; D2 PAM-1: -5; D2 PAM-2: -22

What do the screens show for `O=C(COC(=O)/C=C/c1cccc(F)c1)NC1CC1`?
D2 ag-1: -2; D2 PAM-1: -19

What do the screens show for `CC(C)(C)c1ccccc1OCCCCCNCCO`?
D2 ag-1: -5; D2 antagonist: 50*; D2 ag-2: 1; D2 PAM-1: -16; D2 PAM-2: -30

What do the screens show for `CCOCCCNC(=O)c1cnc2sc(N3CCCCCC3)nn2c1=O`?
D2 ag-2: 1; D2 PAM-2: -4

Results for CC(=O)c1cccc(NS(=O)(=O)c2cc(-c3onc(C)c3C)ccc2C)c1 ?
D2 ag-2: 0; D2 PAM-2: -9

Results for OC(COc1c(F)cc(Br)cc1F)CN1CCc2ccccc2C1 (stereo unspecified) ?
D2 ag-1: -3; D2 antagonist: 65*; D2 ag-2: -1; D2 PAM-1: -77; D2 PAM-2: -33

What do the screens show for `CCOC(=O)Nc1ccc2c(c1)nc(CN1CCCCC1)n2C`?
D2 antagonist: 31*; D2 ag-2: 0; D2 PAM-2: -26

Results for Cc1cc(C)cc(N(CC(=O)N2CCCCCC2)S(C)(=O)=O)c1 ?
D2 ag-1: 7; D2 antagonist: 34*; D2 ag-2: -1; D2 PAM-1: 2; D2 PAM-2: -2

How did O=C(CCN1CCN(S(=O)(=O)c2ccc(Cl)cc2)CC1)Nc1ccccc1F do in these assays?
D2 ag-1: 2; D2 antagonist: 10; D2 ag-2: 0; D2 PAM-1: -1; D2 PAM-2: 8

Results for COc1cc(NC(=O)CSc2cc(=O)n(C)c3ccccc23)cc(OC)c1OC ?
D2 ag-2: 0; D2 PAM-2: -7

Results for Cc1ccc(C(=O)O/N=C(\N)c2cccc([N+](=O)[O-])c2)cc1 ?
D2 ag-1: inconclusive; D2 antagonist: -5; D2 ag-2: 1; D2 PAM-1: 60*; D2 PAM-2: 0

Bioassay records: PubChem, National Center for Advancing Translational Sciences (NCATS)
